Reference: the supplement of paper PMC11732987, “Enantioselective OTUD7B fragment discovery through chemoproteomics screening and high-throughput optimisation” (Communications Chemistry, 2025)

Experiments:
Assay in all cases: log2 ratio of Biotin-Ahx-Ub-VS probe labelling (fragment/DMSO); higher = less target engagement (more negative = stronger competition), active = hit call of the paper (q ≤ 0.05, log2 ratio ≤ -1)
Details in all cases: compound concentration: 200 uM; treatment time: 3 h
[1] = biological target: USP34 (UniProt Q70CQ2)
Chain of USP34 (Q70CQ2 whole entry, the tested form may be a part): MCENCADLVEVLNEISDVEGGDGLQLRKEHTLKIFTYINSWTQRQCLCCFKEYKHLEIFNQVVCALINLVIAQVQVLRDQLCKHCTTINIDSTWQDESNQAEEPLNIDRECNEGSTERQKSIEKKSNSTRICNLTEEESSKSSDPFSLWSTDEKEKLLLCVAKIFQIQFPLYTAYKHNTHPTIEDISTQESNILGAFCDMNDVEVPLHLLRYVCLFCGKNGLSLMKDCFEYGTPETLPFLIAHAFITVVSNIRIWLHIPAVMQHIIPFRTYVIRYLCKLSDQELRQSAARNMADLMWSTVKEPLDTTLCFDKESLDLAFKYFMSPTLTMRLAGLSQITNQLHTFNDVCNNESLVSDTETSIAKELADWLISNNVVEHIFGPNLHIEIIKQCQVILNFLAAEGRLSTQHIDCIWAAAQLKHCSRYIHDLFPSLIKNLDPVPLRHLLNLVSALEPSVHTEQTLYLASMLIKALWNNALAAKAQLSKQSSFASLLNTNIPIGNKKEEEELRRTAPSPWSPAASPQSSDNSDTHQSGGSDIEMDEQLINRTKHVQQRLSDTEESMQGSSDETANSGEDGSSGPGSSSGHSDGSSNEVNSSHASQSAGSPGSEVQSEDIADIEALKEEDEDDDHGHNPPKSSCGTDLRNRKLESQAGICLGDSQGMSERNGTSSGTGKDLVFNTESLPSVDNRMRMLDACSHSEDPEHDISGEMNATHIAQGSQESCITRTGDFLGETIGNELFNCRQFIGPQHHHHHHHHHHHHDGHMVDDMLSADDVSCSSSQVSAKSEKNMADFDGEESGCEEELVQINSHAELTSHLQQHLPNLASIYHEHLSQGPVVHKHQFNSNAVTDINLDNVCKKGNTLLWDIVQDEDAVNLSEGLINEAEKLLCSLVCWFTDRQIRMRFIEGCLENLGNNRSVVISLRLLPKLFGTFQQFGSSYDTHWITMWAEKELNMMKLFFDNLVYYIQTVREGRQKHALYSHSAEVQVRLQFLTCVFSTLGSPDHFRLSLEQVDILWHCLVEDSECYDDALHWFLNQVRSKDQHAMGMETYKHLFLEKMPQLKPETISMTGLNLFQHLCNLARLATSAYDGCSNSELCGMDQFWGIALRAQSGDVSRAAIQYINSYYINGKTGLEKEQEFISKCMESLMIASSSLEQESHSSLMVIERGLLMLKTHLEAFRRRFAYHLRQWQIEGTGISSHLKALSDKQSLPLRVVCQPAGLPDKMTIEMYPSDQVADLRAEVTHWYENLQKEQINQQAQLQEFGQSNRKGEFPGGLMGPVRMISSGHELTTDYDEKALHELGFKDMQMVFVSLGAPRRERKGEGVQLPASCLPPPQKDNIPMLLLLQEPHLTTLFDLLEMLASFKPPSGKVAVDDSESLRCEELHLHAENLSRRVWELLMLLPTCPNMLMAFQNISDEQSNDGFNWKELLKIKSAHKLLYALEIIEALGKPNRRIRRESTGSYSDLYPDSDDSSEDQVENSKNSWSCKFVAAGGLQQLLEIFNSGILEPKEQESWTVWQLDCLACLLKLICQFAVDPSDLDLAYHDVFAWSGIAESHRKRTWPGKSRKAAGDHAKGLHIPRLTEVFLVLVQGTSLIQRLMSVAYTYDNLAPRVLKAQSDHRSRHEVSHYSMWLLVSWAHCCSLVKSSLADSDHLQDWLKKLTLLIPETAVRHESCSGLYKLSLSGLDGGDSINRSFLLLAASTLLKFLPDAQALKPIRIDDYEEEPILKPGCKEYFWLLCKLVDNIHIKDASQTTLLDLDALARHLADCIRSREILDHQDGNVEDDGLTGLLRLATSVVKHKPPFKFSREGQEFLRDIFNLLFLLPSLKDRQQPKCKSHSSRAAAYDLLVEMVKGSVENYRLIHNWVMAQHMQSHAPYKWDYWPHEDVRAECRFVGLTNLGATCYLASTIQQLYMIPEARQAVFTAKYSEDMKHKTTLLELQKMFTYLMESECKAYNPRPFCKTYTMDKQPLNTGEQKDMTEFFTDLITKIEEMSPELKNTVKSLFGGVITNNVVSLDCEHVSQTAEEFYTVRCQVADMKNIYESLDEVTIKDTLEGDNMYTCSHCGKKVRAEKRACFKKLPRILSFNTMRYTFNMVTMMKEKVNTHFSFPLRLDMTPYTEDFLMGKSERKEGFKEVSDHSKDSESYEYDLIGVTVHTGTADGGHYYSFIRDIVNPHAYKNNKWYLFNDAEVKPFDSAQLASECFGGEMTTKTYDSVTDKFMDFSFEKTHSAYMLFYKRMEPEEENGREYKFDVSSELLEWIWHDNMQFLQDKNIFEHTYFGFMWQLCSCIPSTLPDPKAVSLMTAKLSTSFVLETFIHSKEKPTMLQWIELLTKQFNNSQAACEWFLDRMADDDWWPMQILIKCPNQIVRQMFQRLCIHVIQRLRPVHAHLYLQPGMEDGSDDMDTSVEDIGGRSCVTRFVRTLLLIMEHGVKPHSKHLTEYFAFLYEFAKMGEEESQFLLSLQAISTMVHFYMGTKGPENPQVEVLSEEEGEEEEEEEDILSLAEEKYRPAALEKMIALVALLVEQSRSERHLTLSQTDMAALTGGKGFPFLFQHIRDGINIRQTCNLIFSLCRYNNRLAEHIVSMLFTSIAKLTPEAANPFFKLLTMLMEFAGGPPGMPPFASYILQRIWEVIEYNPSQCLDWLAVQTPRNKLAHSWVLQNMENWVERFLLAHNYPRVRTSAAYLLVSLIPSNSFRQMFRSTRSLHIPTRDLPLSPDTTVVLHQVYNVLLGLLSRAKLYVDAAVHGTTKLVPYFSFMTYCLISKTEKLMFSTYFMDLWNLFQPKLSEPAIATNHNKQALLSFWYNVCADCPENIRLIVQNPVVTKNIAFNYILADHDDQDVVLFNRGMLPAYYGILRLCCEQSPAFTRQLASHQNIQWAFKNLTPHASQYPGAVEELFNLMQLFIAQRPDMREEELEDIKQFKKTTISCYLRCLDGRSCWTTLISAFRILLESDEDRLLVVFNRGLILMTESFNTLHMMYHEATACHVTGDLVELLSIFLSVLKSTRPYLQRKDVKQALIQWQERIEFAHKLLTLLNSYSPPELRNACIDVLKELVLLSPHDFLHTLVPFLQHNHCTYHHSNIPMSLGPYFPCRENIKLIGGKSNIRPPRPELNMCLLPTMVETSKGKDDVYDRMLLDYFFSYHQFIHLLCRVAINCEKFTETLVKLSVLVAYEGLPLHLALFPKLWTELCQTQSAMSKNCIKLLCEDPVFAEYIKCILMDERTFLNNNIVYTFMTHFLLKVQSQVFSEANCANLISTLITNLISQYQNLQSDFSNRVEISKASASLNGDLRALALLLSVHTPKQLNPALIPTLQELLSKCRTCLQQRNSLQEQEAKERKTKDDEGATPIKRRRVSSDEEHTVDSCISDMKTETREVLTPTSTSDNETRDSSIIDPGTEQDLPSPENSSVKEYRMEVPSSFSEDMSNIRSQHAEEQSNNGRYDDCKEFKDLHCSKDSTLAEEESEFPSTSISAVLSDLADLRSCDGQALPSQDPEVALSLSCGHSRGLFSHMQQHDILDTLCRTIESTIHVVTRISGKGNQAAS
Procedure, shortened: (§1)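 HEK293T lysate in Tris/CHAPS/IGEPAL buffer with protease inhibitors (495 µg per sample) was given fragment at 200 µM or vehicle for 3 h, in triplicate. It then received Biotin-Ahx-Ub-VS at 0.5 µM final for 1 h. Labelled DUBs were NeutrAvidin-enriched, digested with LysC and trypsin, and run by diaPASEF LC-MS/MS. Values are average log2 fragment/vehicle ratios by unpaired t-test on global-median-normalised Spectronaut quantities of proteins with ≥2 unique peptides.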

[2] = biological target: T1, USP36 (UniProt Q9P275)
T1 sequence (whole entry): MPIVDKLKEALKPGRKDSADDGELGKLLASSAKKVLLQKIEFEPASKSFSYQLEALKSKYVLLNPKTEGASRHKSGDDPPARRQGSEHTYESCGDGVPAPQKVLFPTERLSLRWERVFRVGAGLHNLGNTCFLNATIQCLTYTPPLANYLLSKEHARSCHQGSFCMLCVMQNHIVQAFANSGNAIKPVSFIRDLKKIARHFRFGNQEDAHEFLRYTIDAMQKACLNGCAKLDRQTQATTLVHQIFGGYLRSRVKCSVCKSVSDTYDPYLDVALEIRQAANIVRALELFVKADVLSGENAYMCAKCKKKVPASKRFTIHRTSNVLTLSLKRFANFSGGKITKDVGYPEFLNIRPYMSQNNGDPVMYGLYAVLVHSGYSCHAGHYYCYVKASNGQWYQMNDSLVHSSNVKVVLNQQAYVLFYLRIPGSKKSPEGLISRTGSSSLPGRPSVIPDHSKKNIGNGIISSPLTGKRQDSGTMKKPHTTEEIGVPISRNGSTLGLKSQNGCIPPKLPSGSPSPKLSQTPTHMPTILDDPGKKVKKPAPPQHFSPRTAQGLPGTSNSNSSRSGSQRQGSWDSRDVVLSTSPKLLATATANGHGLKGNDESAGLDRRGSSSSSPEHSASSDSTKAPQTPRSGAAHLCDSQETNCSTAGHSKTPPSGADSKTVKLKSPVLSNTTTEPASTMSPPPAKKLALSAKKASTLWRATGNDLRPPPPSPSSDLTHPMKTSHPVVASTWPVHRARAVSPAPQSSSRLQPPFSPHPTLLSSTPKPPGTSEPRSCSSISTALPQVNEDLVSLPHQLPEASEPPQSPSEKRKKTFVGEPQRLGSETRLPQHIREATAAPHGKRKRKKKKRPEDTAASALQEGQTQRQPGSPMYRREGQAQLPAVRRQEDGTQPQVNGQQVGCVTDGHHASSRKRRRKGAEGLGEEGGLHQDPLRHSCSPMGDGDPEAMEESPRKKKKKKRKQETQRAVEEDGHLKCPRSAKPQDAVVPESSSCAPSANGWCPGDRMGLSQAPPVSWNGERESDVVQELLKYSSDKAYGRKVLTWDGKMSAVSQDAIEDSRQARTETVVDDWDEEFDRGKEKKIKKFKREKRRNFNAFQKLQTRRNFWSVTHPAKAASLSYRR
Procedure, shortened: as §1

[3] = biological target: T2, USP38 (UniProt Q8NB14)
T2 sequence (whole entry): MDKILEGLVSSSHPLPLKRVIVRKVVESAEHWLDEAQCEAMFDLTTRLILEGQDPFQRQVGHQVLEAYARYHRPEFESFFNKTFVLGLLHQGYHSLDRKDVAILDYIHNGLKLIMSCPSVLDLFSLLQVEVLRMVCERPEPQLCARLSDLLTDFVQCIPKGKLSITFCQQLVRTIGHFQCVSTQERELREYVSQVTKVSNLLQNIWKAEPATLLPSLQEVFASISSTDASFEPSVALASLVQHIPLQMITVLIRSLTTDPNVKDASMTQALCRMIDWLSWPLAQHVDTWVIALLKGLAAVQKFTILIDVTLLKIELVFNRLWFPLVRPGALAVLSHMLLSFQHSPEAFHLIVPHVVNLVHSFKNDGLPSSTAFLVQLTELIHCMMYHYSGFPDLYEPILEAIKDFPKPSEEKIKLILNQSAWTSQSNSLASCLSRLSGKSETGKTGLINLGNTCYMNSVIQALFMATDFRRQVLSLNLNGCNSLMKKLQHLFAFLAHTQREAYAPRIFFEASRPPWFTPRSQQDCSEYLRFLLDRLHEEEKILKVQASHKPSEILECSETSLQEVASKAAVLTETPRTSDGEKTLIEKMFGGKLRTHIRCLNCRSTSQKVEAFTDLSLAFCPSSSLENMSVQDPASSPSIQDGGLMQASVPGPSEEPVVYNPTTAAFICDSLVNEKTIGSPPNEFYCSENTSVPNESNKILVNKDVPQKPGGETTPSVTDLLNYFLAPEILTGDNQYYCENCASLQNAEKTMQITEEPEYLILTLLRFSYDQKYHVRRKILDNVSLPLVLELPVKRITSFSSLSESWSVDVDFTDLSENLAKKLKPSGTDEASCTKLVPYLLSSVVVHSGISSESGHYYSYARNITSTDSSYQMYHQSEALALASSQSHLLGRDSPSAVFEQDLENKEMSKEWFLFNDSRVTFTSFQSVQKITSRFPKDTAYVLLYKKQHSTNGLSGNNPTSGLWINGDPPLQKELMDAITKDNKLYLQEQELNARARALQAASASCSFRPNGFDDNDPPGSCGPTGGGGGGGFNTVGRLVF
Procedure, shortened: as §1

[4] = biological target: T3, USP39 (UniProt Q53GS9)
T3 sequence (whole entry): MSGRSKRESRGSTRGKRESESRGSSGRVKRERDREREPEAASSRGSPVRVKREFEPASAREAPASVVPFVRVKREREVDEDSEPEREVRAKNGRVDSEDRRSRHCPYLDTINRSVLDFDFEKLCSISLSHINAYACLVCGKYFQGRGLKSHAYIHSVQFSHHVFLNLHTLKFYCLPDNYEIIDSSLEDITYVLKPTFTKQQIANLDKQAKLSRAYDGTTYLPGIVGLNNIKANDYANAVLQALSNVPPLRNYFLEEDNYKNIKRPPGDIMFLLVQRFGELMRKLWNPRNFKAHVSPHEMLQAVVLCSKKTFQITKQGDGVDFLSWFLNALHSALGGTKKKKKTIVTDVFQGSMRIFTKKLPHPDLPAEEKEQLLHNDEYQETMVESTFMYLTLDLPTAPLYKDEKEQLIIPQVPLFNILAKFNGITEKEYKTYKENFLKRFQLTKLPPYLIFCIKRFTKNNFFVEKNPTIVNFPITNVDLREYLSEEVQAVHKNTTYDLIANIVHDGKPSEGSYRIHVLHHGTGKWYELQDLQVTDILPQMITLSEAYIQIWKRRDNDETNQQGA
Procedure, shortened: as §1

[5] = biological target: T4, USP4 (UniProt Q13107)
T4 sequence (whole entry): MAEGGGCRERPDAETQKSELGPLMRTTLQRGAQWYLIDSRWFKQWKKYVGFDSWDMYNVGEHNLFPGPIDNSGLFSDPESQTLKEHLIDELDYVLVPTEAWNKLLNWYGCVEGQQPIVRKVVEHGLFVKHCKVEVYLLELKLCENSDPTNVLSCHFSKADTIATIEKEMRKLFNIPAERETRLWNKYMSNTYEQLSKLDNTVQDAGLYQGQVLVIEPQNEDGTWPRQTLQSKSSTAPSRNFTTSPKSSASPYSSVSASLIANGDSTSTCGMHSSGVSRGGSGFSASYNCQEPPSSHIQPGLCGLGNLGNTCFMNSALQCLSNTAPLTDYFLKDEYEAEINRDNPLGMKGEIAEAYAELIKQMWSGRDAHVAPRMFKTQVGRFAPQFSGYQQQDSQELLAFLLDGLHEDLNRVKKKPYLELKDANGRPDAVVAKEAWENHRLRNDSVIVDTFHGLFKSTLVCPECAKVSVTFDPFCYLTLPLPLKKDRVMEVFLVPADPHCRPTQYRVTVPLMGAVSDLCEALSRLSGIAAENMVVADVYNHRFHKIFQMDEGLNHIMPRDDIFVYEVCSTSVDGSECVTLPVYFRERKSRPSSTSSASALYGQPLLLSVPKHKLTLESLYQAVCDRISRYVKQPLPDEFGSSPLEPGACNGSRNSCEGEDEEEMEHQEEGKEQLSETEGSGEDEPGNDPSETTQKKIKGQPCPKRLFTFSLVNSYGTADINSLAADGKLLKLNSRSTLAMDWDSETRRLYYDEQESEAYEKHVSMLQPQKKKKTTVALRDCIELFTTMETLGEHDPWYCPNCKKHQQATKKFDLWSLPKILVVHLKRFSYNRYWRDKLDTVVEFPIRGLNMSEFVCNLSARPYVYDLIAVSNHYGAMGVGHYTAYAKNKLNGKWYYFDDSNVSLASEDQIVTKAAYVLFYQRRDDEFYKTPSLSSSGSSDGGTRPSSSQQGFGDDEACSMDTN
Procedure, shortened: as §1

Measured: log2 ratio of Biotin-Ahx-Ub-VS probe labelling

COc1ccccc1C(C)NC(=O)CCl (stereo not given)
inactive: [1] -0.129 | [2] -0.00263 | [3] -0.182 | [4] -0.155 | [5] -0.226
